Screening data: PubChem BioAssay, National Center for Advancing Translational Sciences (NCATS)
EPAC1 antagonist = qHTS for Antagonist of cAMP-regulated guanine nucleotide exchange factor 3 (EPAC1): primary screen | Rap guanine nucleotide exchange factor 3 (Homo sapiens), O95398 | EPAC1 GEF assay, Rap1b-BODIPY-GDP exchange fluorescence | Potency, µM (titrated, usually from 115 µM), hits mostly inhibitors | 360,000 compounds, 0.14% hits; also: nearly all actives have a fitted effect of over 50% in size
VDR inh = Inhibitors of the vitamin D receptor (VDR): qHTS. Vitamin D3 receptor (Homo sapiens), P11473. VDR-SRC2-3 peptide fluorescence polarization, 2 h. Potency, µM, actives largely listed as inhibitors. 400,000 compounds, 0.93% hits
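Compounds are added to VDR with labelled SRC2-3 coactivator peptide and held 2 h at room temperature. Inhibition of the VDR–peptide interaction is then read as a change in fluorescence polarization.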
EPAC1 agonist = qHTS for Agonist of cAMP-regulated guanine nucleotide exchange factor 3 (EPAC1): primary screen | EPAC1 agonist qHTS, biochemical assay; response scale: 100% = response to 6.5 mM cAMP | Potency, µM (top dose mostly 154 µM), most hits filed as activators | 360,000 compounds, 0.073% hits | AID 720707, 2013; also: nearly all actives have a fitted effect of over 60% in size
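Nucleotide exchange by EPAC1 (100 nM) on Rap1B–BODIPY-GDP (250 nM) in the presence of 50 uM GDP is tracked fluorescently at 480/540 nm over 30 min. Signals are normalized to a 6.5 mM cAMP control.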
EPAC2 antagonist = qHTS for Antagonist of cAMP-regulated guanine nucleotide exchange factor 2 (EPAC2): primary screen | Rap guanine nucleotide exchange factor 4 (Homo sapiens), Q8WZA2 | EPAC2 GEF exchange of Rap1B-BODIPY-GDP, fluorescence | Potency, µM (series often up to 114 µM), usual class: inhibitors | 360,000 compounds, 0.18% hits | AID 720708, 2013; also: nearly all actives have a fitted effect of over 45% in size
Target sequence (Q8WZA2 whole entry, looked up): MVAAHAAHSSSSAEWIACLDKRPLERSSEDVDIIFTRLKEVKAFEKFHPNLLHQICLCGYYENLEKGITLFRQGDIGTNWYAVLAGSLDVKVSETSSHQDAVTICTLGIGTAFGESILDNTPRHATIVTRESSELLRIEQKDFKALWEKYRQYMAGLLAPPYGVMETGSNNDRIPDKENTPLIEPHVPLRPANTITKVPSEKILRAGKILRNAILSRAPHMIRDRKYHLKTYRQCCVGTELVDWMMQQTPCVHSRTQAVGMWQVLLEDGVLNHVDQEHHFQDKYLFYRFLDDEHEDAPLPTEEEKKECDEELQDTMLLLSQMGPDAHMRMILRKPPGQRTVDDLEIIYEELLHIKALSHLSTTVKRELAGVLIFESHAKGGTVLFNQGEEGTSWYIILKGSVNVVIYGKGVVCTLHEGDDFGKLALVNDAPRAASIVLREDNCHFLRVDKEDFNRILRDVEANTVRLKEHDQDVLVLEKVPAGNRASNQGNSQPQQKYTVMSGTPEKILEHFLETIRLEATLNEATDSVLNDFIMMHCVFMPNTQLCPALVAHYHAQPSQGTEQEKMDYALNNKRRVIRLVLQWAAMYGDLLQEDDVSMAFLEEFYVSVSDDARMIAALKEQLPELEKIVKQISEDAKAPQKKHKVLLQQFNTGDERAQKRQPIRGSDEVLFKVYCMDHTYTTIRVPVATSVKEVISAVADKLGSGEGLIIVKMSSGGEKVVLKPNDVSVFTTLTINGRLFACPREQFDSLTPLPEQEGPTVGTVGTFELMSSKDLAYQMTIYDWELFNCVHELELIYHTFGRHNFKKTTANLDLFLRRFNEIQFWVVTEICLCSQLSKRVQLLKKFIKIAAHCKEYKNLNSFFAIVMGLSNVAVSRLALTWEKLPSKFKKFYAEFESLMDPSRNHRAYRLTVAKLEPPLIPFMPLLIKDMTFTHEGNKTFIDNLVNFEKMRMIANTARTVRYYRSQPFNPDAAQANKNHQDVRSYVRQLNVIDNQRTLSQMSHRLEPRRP
USP1 inh = Inhibitors of USP1/UAF1: Primary Screen | Ubiquitin carboxyl-terminal hydrolase 1 (Homo sapiens), O94782 | recombinant USP1/UAF1, Ub-Rhodamine cleavage fluorescence | Potency, µM (highest dose often 57.1 µM), usual class: inhibitors | 390,000 compounds, 0.23% hits; also: nearly all actives have a fitted effect of over 60% in size
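1 nM enzyme complex + cpd, 15 min RT; start with Ub-Rho 150nM final; kinetic fluorescence ex 480/em 540, 6 reads q60 s. Buffer 50mM HEPES pH 7.8, 0.5mM EDTA, 0.1 mg/ml BSA, 1mM TCEP, 0.01% Tween-20.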
EPAC2 ag = qHTS for Agonist of cAMP-regulated guanine nucleotide exchange factor 4 (EPAC2): primary screen. AID 720711, 2013. EPAC2 activation, biochemical qHTS; response scale: 100% = 6.5 mM cAMP response. Rap guanine nucleotide exchange factor 4 (Homo sapiens), Q8WZA2. Potency, µM (top dose mostly 154 µM), usual class: activators. 360,000 compounds, 0.079% hits; also: nearly all actives have a fitted effect of over 50% in size
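Guanine nucleotide exchange by EPAC2 is measured as reduced fluorescence of BODIPY-GDP once it is released from 250 nM Rap1B. Plates are read kinetically for 30 min at room temperature; results are scaled to 6.5 mM cAMP.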
VDR confirm = qHTS for Inhibitors of the vitamin D receptor (VDR): Hit Validation in Primary Screen | shares compounds with VDR inh | AID 602199, 2012 | Potency, µM, usual class: inhibitors | VDR-coactivator inhibition assay, qHTS confirmation | 840 compounds, 89% hits
VDR FP = qHTS for Inhibitors of the vitamin D receptor (VDR): Hit Validation using a Fluorescein Assay; 840 compounds, 48% hits; Potency, µM (top dose mostly 57.1 µM), hits mostly inhibitors; shares compounds with VDR inh; AID 602200, 2012; VDR-coactivator binding, fluorescein fluorescence polarization
VDR bla reporter = qHTS for Inhibitors of the vitamin D receptor (VDR): Hit Validation using a Beta-Lactamase Assay | VDR beta-lactamase reporter cells, FRET ratio; cells co-treated with VDR agonist LG190178 | AID 602202, 2012 | shares compounds with VDR inh | Potency, µM (top dose mostly 46.1 µM), usual class: inhibitors | 840 compounds, 23% hits
VDR cytotox = qHTS for Inhibitors of the vitamin D receptor (VDR): Hit Validation using a Cytotoxicity Assay. cytotoxicity counter-screen, cell viability, qHTS. Potency, µM (top dose mostly 48.3 µM), usual class: cytotoxic. shares compounds with VDR inh. AID 602204, 2012. 840 compounds, 18% hits; also: nearly all actives have a fitted effect of over 75% in size
Of the large screens only hits and unclear results are named; the others gave an inactive call (follow-up assays come after a bar, where shown). Rows were chosen to be rich in hits. Some 1.2% of all compounds tested hit in one or more screens of this group. Calls follow the shape of the dose curve; as a rule, active = well fitted curve in the direction sought with a large enough effect; inconclusive = small, poorly fitted or top-dose-only effect, or another doubt; inactive = no such curve, though single readings can be large; an effect the other way counts as inactive or inconclusive.

O=C(c1ccccc1)C(CCC(CN1CCOCC1)C(=O)c1ccccc1)CN1CCOCC1 (stereo unspecified)	VDR inh inconclusive | VDR confirm inconclusive | VDR FP inconclusive | VDR bla reporter 21µM | VDR cytotox inactive
Cc1cccc(-c2nsc(SCC(=O)NCc3ccco3)n2)c1	none
COc1cc(OC)c(NC(=O)CCCn2nc(C)c3sc4ccccc4c3c2=O)cc1Cl	USP1 inh inconclusive (no result: EPAC1 antagonist, EPAC1 agonist, EPAC2 antagonist, EPAC2 ag)
CCOC(=O)/C=C(C)/C=C/C=C(C)/C=C/c1c(C)cc(OC)c(C)c1C	none (no result: EPAC1 antagonist, EPAC1 agonist, EPAC2 antagonist, USP1 inh, EPAC2 ag)
N#CC1=C(Nc2ccccc2Cl)SC(c2ccccc2O)NC1=O (stereo unspecified)	VDR inh 20µM | VDR confirm 3.8 | VDR FP inconclusive | VDR bla reporter inactive | VDR cytotox inactive
COc1ccc(S(=O)(=O)N2CCN(c3nc(-c4ccccc4)nc4ccccc34)CC2)cc1	none (no result: EPAC1 antagonist, EPAC1 agonist, EPAC2 antagonist, USP1 inh, EPAC2 ag)
O=C(O)c1cc(/C=C/C(=O)c2cc(F)ccc2O)c2c(c1)COCO2	VDR inh 25µM | VDR confirm 6.7 | VDR FP inconclusive | VDR bla reporter inactive | VDR cytotox inconclusive
O=C1/C(=C/c2ccccc2)CCCc2ccccc21	none
CC1=NN(c2ccccc2)C(=O)/C1=C\C=C\c1ccccc1	VDR inh 40µM, USP1 inh inconclusive | VDR confirm 19 | VDR FP inconclusive | VDR bla reporter inconclusive | VDR cytotox inactive
Oc1ccc(N=Nc2c(O)ccc3ccccc23)cc1	none
Cc1[nH]n(-c2ncc(-c3ccc(Cl)cc3)s2)c(=O)c1C(c1ccc(Cl)cc1)C(C#N)C#N (stereo unspecified)	EPAC1 antagonist 39.8µM, VDR inh 50.1µM | VDR confirm 8.44 | VDR FP 7.94µM | VDR bla reporter inactive | VDR cytotox inactive
O=C(Cc1ccccc1Cl)NC1(O)C(=O)c2ccccc2C1=O	VDR inh 50µM, USP1 inh inconclusive | VDR confirm 11 | VDR FP inactive | VDR bla reporter inactive | VDR cytotox inactive
Cc1cn(C)c(CC(=O)Nc2cccc(Cl)c2C)c1C(=O)O	none (no result: EPAC1 antagonist, EPAC1 agonist, EPAC2 antagonist, EPAC2 ag)
COc1ccc(CN2[C@@H](CC(C)=O)c3ccc(/C=C/C(C)=O)cc3S2(=O)=O)cc1	VDR inh 79.4µM | VDR confirm 5.01 | VDR FP inconclusive | VDR bla reporter inconclusive | VDR cytotox inconclusive
CC(C)N(CCC(=O)c1ccc2ccccc2c1)Cc1ccccc1	VDR inh 5µM | VDR confirm 15 | VDR FP 7.1µM | VDR bla reporter inconclusive | VDR cytotox inconclusive
O=C1ON=C(c2ccccc2)/C1=C/c1ccc(OS(=O)(=O)c2ccccc2)cc1	VDR inh inconclusive | VDR confirm 3.5 | VDR FP 3.2µM | VDR bla reporter inactive | VDR cytotox inactive
COc1ccc(SCC(Cc2ccccc2)N2CCN(CC(C)C)CCC2=O)cc1 (stereo unspecified)	VDR inh inconclusive (no result: EPAC1 antagonist, EPAC1 agonist, EPAC2 antagonist, USP1 inh, EPAC2 ag) | VDR confirm 7.9 | VDR FP inconclusive | VDR bla reporter inactive | VDR cytotox inactive
COc1cc(/C=C(\C#N)C(=O)Nc2cccc(C(=O)O)c2)ccc1OCc1ccc(Cl)cc1	none
c1ccc(-c2nnc3sc(-c4csc5c4CCCC5)nn23)cc1	VDR inh inconclusive, USP1 inh inconclusive | VDR confirm 14 | VDR FP 10µM | VDR bla reporter inconclusive | VDR cytotox inconclusive
CCc1ccc(-n2nc(CO)c(C(=O)NC)n2)cc1	none (no result: EPAC1 antagonist, EPAC1 agonist, EPAC2 antagonist, EPAC2 ag)
COc1ccc(-c2nc3ccc(NC(=O)COC(C)=O)cc3c(=O)n2Cc2ccccc2)cc1COc1ccc(NC(C)=O)cc1	none (no result: EPAC1 antagonist, EPAC1 agonist, EPAC2 antagonist, USP1 inh, EPAC2 ag)
COc1ccc(C(=O)/C=C/c2ccccc2OC)c(OC(=O)c2ccc([N+](=O)[O-])cc2)c1	none
Cc1ccc(C=Nc2ccc(N(C)C)cc2)o1	VDR inh 1µM, USP1 inh inconclusive | VDR confirm 12 | VDR FP inactive | VDR bla reporter inactive | VDR cytotox inactive
CC1Cc2cc(S(=O)(=O)CCC(=O)Nc3ccc(Cl)cc3F)ccc2N1C(=O)C1CC1 (stereo unspecified)	none (no result: EPAC1 antagonist, EPAC1 agonist, EPAC2 antagonist, EPAC2 ag)
CC(=O)Nc1sc(N/N=C\c2ccccc2F)nc1-c1cccs1	VDR inh 50.1µM, EPAC2 antagonist inconclusive | VDR confirm 2.38 | VDR FP 2.24µM | VDR bla reporter inactive | VDR cytotox inconclusive
C[C@@H]1CCCCO[C@@H](CN(C)CC2CCCCC2)[C@@H](C)CN([C@H](C)CO)C(=O)c2cc(NS(=O)(=O)c3ccc(Cl)cc3)ccc2O1	USP1 inh inconclusive (no result: VDR inh)
CC1=C(C#N)C(=O)NC(=O)/C1=C\c1ccc(-c2cc(C)c(C)cc2[N+](=O)[O-])o1	VDR inh 25µM, EPAC2 antagonist inconclusive, USP1 inh inconclusive | VDR confirm 10 | VDR FP 8.9µM | VDR bla reporter inactive | VDR cytotox inactive
O=C(Nc1nc2ccc(F)cc2s1)c1nc(S(=O)(=O)Cc2ccccc2F)ncc1Cl	VDR inh inconclusive (no result: EPAC1 antagonist, EPAC1 agonist, EPAC2 antagonist, EPAC2 ag)
COc1ccccc1N1C(=O)C=C(Sc2nc(C)cc(C)n2)C1=O	VDR inh inconclusive | VDR confirm 2.8 | VDR FP 3.2µM | VDR bla reporter 21µM | VDR cytotox inconclusive
N#Cc1ccccc1-c1cncnc1NCc1cccnc1	none (no result: EPAC1 antagonist, EPAC1 agonist, EPAC2 antagonist, USP1 inh, EPAC2 ag)
